# From PubChem BioAssay (Tox21)
# Inconclusive results are not listed. Values without a mark were called inactive. Active and inactive are the calls of the source. Calls follow the shape of the dose curve; as a rule, active = well fitted cell-killing curve with a large enough effect in the repeat runs; inconclusive = weak or mixed curves, or effect the other way; inactive = no such curve, though single readings can be large or run the other way. Non-standard residues stand in square brackets, D forms with d. Residues, ends and D or L forms follow the SMILES beside them. pGlu = O=C1CC[C@@H](C(=O)O)N1; Thz = O=C(O)[C@@H]1CSCN1
# Test: qHTS assay for identifying genotoxic compounds that show differential cytotoxicity against isogenic chicken DT40 cell lines with known DNA damage response pathways - wild type cell line (AID 743012); also: nearly all actives have a fitted effect of over 60% in size
# Conditions: DT40 wild type chicken cells viability, CellTiter-Glo, 40 h; series mostly up to 68.4 µM; activity change, negative = cytotoxicity: at the top concentration
# Summary of the method: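 Wild type DT40, 300 cells/well, ~0.5 h settle at 37 C/5% CO2; compounds in DMSO added by pintool; 40 h at 37 C/5% CO2; CellTiter-Glo, 30 min RT; luminescence.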
# % is scaled to controls: 0 for no effect and ±100 for the full control effect; potency is read from the fitted curve at half-maximal effect.
SMILES,"activity change, negative = cytotoxicity",Potency
CC1(O)CCC(C(C)(C)O)CC1 (configuration not stated),4.87%,
CCOC(=O)COc1ccc2c(C)c(CCN(CC)CC)c(=O)oc2c1,2.21%,
N[C@H](CCC(=O)O)C(=O)O,11.3%,
CCN(CC)CCOc1ccccc1OC,-24.7%,
CC(C)C[C@H](NC(=O)[C@@H](Cc1c[nH]c2ccccc12)NC(=O)[C@H](Cc1ccc(O)cc1)NC(=O)[C@H](CO)NC(=O)[C@H](Cc1c[nH]c2ccccc12)NC(=O)[C@H](Cc1cnc[nH]1)NC(=O)[C@@H]1CCC(=O)N1)C(=O)N[C@@H](CCCN=C(N)N)C(=O)N1CCC[C@@H]1C(=O)NCC(N)=O,8.48%,
CCCCCCCCCCCCCC[n+]1ccc(C)cc1,,0.188 µM (active)
[O]=[Bi][O][Bi]=[O],15.1%,
CC1(C)S[C@@H]2[C@H](NC(=O)[C@H](N)c3ccccc3)C(=O)N2[C@H]1C(=O)OCOC(=O)[C@@H]1N2C(=O)C[C@H]2S(=O)(=O)C1(C)C,0.371%,
CCN(CC)c1ccc(C(=C2C=CC(=[N+](CC)CC)C=C2)c2ccccc2)cc1,,0.0944 µM (active)
C=CC1=C(C)C2=CC3=NC(=C(CC(=O)[O-])C4=NC(=C(C)C4=C([O-])[O-])C=c4[n-]c(c(C)c4CC)=CC1=N2)C(CCC(=O)[O-])C3C.[Cu+2].[Na+].[Na+].[Na+] (configuration not stated),,29.8 µM (active)
COc1ccc(CCNC[C@H](O)c2ccc(O)cc2)cc1OC,4.82%,
Cc1cc(C(=O)NNCc2ccccc2)no1,9.55% [at 31.4 µM],
NC[C@@H]1O[C@H](O[C@H]2[C@@H](O)[C@H](O[C@@H]3[C@@H](O)[C@H](N)C[C@H](N)[C@H]3O[C@H]3O[C@H](CN)[C@@H](O)[C@H](O)[C@H]3N)O[C@@H]2CO)[C@H](N)[C@@H](O)[C@@H]1O,-0.272%,

# Test: qHTS assay for identifying genotoxic compounds that show differential cytotoxicity against isogenic chicken DT40 cell lines with known DNA damage response pathways - Rev3 mutant cell line (AID 743014); also: nearly all actives have a fitted effect of over 55% in size
# Conditions: chicken DT40 Rev3-/- viability, CellTiter-Glo, 40 h; series mostly up to 68.4 µM; activity, negative = cytotoxicity: at the top concentration
SMILES,"activity, negative = cytotoxicity",Potency
CCCCCCCCCCCC(=O)OC[C@@H](O)C1OC[C@H](O)[C@H]1O (some centres not stated),2.02%,
CN(C)c1ccc(C(=C2C=CC(=[N+](C)C)C=C2)c2c(O)c(S(=O)(=O)[O-])cc3cc(S(=O)(=O)O)ccc23)cc1,,10.6 µM (active)
CNc1cc(OC)c(C(=O)N[C@H]2CCN(Cc3ccccc3)[C@H]2C)cc1Cl,,4.73 µM (active)
O=C(O)c1cccc(/C=C2/C[C@@H]3[C@@H](/C=C/[C@@H](O)C4CCCCC4)[C@H](O)C[C@@H]3O2)c1,3.87%,
NCCCNCCCCNC(=O)C(O)NC(=O)CCCCCCN=C(N)N (configuration not stated),,1.68 µM (active)
C=C[C@]1(C)C[C@@H](OC(=O)CSCCN(CC)CC)[C@]2(C)[C@H](C)CC[C@]3(CCC(=O)[C@H]32)[C@@H](C)[C@@H]1O,,5.96 µM (active)
CC(O)[C@@H]1NC(=O)[C@H](Cc2ccccc2)NC(=O)[C@H](C(C)O)NC(=O)[C@H](CCCCN)NC(=O)[C@H](Cc2c[nH]c3ccccc23)NC(=O)[C@H](Cc2ccccc2)NC(=O)[C@H](Cc2ccccc2)NC(=O)[C@H](CC(N)=O)NC(=O)[C@H](CCCCN)NC(=O)[C@@H](NC(=O)CNC(=O)[C@H](C)N)CSSC[C@@H](C(=O)O)NC(=O)[C@H](CO)NC1=O (some centres not stated),4.83%,
O=C(CO)[C@@H](O)[C@H](O)[C@@H](O)C(=O)O,1.04%,
O=C(O)[C@H]1/C(=C/CO)O[C@@H]2CC(=O)N21,0.0412%,
CN(C)CCCN1c2ccccc2C(C)(C)c2ccccc21,,26.6 µM (active)
NCCC(=O)[N-][C@@H](Cc1cnc[nH]1)C(=O)O.[Zn],1.21%,
Cc1cc2nc3c(=O)[nH]c(=O)nc-3n(C[C@H](O)[C@H](O)[C@H](O)COP(=O)(O)OP(=O)(O)OC[C@H]3O[C@@H](n4cnc5c(N)ncnc54)[C@H](O)[C@@H]3O)c2cc1C,5.08%,
C[N@+]12CCCC[C@@H]1CCC(=C(c1cccs1)c1cccs1)C2,,10.6 µM (active)
CCCCC/C=C\C/C=C\C/C=C\CCCCC(=O)O,-2.88%,
COc1ccc(/C=C/C(=O)OCCC(C)C)cc1,-9.43%,
CC(=O)[C@@]1(O)CC[C@H]2[C@@H]3C=C(Cl)C4=CC(=O)[C@@H]5C[C@@H]5[C@]4(C)[C@H]3CC[C@@]21C,-8.22%,
O=C1CC[C@@H](C(=O)N2CSC[C@H]2C(=O)O)N1 ([pGlu]-[Thz]-OH),15.9%,
CCCc1ccc(C(=O)O)cc1,-0.332%,
CCOc1cc(-c2nccc3cc(OC)c(OC)cc23)cc(OCC)c1OCC,,6.68 µM (active)
CCCCCCCCCCCCCCCC(=O)O[C@@H]1[C@@H](O)[C@@H](O)[C@@H]([C@H](NC(=O)[C@@H]2C[C@@H](CCC)CN2C)[C@H](C)Cl)O[C@@H]1SC,9.39%,

SMILES,"activity, negative = cytotoxicity",Potency
OCCN1CCN(CC/C=C2/c3ccccc3Sc3ccc(Cl)cc32)CC1,,11.4 µM (active)
CCC(Cc1c(I)cc(I)c(O)c1I)C(=O)O (configuration not stated),13.7%,
C=C[C@]1(C)C[C@@H](OC(=O)CSC(C)(C)CNC(=O)[C@H](N)C(C)C)[C@]2(C)[C@H](C)CC[C@]3(CCC(=O)[C@H]32)[C@@H](C)[C@@H]1O,,0.335 µM (active)
C[C@H]1C[C@H]2[C@@H]3CCC4=CC(=O)C=C[C@]4(C)[C@@]3(F)[C@@H](O)C[C@]2(C)[C@@]1(O)C(=O)CCl,,26.6 µM (active)
CN=C1C=CC(=C(c2ccc(N(C)C)cc2)c2ccc(N(C)C)cc2)C=C1,,1.06 µM (active)
CC(=O)O[C@H]1C(=O)[C@@]2(C)[C@H]([C@H](OC(=O)c3ccccc3)[C@]3(O)C[C@H](OC(=O)[C@H](O)[C@@H](NC(=O)c4ccccc4)c4ccccc4)C(C)=C1C3(C)C)[C@]1(OC(C)=O)CO[C@@H]1C[C@@H]2O,,0.0094 µM (active)
CC1(O)CCC(C(C)(C)O)CC1 (configuration not stated),13.8%,
CCOC(=O)COc1ccc2c(C)c(CCN(CC)CC)c(=O)oc2c1,-2.76%,
N[C@H](CCC(=O)O)C(=O)O,10.6%,
CCN(CC)CCOc1ccccc1OC,0.376%,
CC(C)C[C@H](NC(=O)[C@@H](Cc1c[nH]c2ccccc12)NC(=O)[C@H](Cc1ccc(O)cc1)NC(=O)[C@H](CO)NC(=O)[C@H](Cc1c[nH]c2ccccc12)NC(=O)[C@H](Cc1cnc[nH]1)NC(=O)[C@@H]1CCC(=O)N1)C(=O)N[C@@H](CCCN=C(N)N)C(=O)N1CCC[C@@H]1C(=O)NCC(N)=O,0.324%,
CCCCCCCCCCCCCC[n+]1ccc(C)cc1,,0.335 µM (active)
[O]=[Bi][O][Bi]=[O],-0.787%,
CC1(C)S[C@@H]2[C@H](NC(=O)[C@H](N)c3ccccc3)C(=O)N2[C@H]1C(=O)OCOC(=O)[C@@H]1N2C(=O)C[C@H]2S(=O)(=O)C1(C)C,13.2%,
CCN(CC)c1ccc(C(=C2C=CC(=[N+](CC)CC)C=C2)c2ccccc2)cc1,,0.106 µM (active)
C=CC1=C(C)C2=CC3=NC(=C(CC(=O)[O-])C4=NC(=C(C)C4=C([O-])[O-])C=c4[n-]c(c(C)c4CC)=CC1=N2)C(CCC(=O)[O-])C3C.[Cu+2].[Na+].[Na+].[Na+] (configuration not stated),,23.7 µM (active)
COc1ccc(CCNC[C@H](O)c2ccc(O)cc2)cc1OC,2.54%,
Cc1cc(C(=O)NNCc2ccccc2)no1,0.199% [at 31.4 µM],
NC[C@@H]1O[C@H](O[C@H]2[C@@H](O)[C@H](O[C@@H]3[C@@H](O)[C@H](N)C[C@H](N)[C@H]3O[C@H]3O[C@H](CN)[C@@H](O)[C@H](O)[C@H]3N)O[C@@H]2CO)[C@H](N)[C@@H](O)[C@@H]1O,0.41%,
